In PubChem BioAssay AID652031 (The Scripps Research Institute Molecular Screening Center, 2013):
Screen size: about 16,000 compounds; about 70 (0.4%) were called active. Cut-off read from the data, not from the text of the source: active = inhibition above about 50%; inactive = the rest. Only a selection was taken, and actives are over-represented in it overall.

Target: Kappa-type opioid receptor (Homo sapiens) (UniProt P41145)
Assay: blocks the human kappa opioid receptor, Maybridge compounds (AID 652031)
Details: OPRK1 cells, antagonist mode, fluorescence readout; at 9 µM; stronger effect = higher value

Kappa-type opioid receptor (Homo sapiens), sequence (P41145 whole entry, looked up): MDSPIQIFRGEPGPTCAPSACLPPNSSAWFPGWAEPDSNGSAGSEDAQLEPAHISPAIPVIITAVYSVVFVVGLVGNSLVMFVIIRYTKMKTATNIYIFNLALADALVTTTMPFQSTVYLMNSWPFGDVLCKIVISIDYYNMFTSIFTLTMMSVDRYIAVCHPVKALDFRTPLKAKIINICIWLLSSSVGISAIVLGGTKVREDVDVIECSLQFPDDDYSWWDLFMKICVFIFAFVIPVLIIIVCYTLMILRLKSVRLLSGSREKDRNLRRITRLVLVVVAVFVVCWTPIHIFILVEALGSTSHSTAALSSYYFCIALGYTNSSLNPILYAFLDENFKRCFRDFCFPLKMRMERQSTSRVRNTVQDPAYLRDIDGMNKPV

Structure (SMILES) | inhibition
Cc1ccc(/C=c2\sc3nc4ccccc4n3c2=O)o1 | 53.6% (active)
COC(=O)CCN1CCc2cc(N=Nc3ccc(C(F)(F)F)cc3)ccc21 | 15.2% (inactive)
O=C(O)CCC(=O)Nc1ccc2c(c1)OCCCO2 | 8.3% (inactive)
O=[N+]([O-])c1ccc(CSc2nc3cc(Cl)c(F)cc3[nH]2)cc1 | -10.8% (inactive)
Cc1nc(-n2cccc2)sc1C(=O)N/N=C/c1ccccc1Cl | 33.9% (inactive)
Oc1ccc(-n2cncn2)cc1 | -0.4% (inactive)
CC(=O)c1nnc2cc(C)nn2c1C | 28.9% (inactive)
O=[N+]([O-])c1ccc2ncccc2c1-n1cccc1 | -23.5% (inactive)
S=C(Nc1cccnc1)N1CCCN(Cc2ccc(Cl)cc2Cl)CC1 | 4.7% (inactive)
CCCc1nc(N)ncc1C(=O)OCC | -2.5% (inactive)
O=S(=O)(c1ccc(Cl)s1)N1CCN(c2ccccc2)CC1 | -14.3% (inactive)
O=C(N/N=C/c1ccc(Cl)cc1Cl)/C(=C/c1cccs1)NC(=O)c1ccccc1 | 11.5% (inactive)
CC(=O)Nc1ccc(/C(N)=N/O)cc1 | 9.1% (inactive)
CC(OC(=O)c1cccc(Cl)c1)c1ccc[n+](C)c1 (stereo not drawn) | 1.5% (inactive)
COc1ccc(OC(=O)/C=C/c2sc3ccccc3c2C)cc1 | 8.8% (inactive)
CCCN(CCC)S(=O)(=O)c1ccc(C(=O)Oc2c(C)cccc2OC)cc1 | -3.1% (inactive)
CCCCCCCN=C(C)c1ccccc1O | -21.6% (inactive)
Cc1nc2c(ncn2-c2ccccc2)c(=O)n1NC(=O)CN1CCCC1 | 1.8% (inactive)
N#C/C(=C\c1sccc1Oc1ccccc1)S(=O)(=O)c1ccc(C(F)(F)F)cn1 | -9.5% (inactive)
CN(C(=O)Nc1ccc(Cl)cc1)n1cnc2ccccc2c1=O | -1.9% (inactive)
O=C(N/N=C/c1cccs1)C(=O)Nc1ccc(Cl)c(Cl)c1 | -4.8% (inactive)
CN(n1cnc2ccccc2c1=O)S(=O)(=O)c1cc(Cl)sc1Cl | 4.5% (inactive)
CCOCCOCCN(CC)c1ccc(N=Nc2c(C#N)cc([N+](=O)[O-])cc2C#N)c(NC(C)=O)c1 | -11.4% (inactive)
CC(C)(C)NC(=O)N/N=C/c1[nH]ncc1Br | 1% (inactive)
Cn1c(=O)c2c(ncn2Cc2nnc(-c3ccccc3)o2)n(C)c1=O | -5.9% (inactive)
COC(=O)c1ccccc1N(C)C(=O)c1cc(OC)c(OC)c(OC)c1 | 2.6% (inactive)

Structure (SMILES) | inhibition
COc1ccc2c(OC(C)=O)coc2c1 | -6.7% (inactive)
CCc1cnc(NS(=O)(=O)c2cc(Cl)sc2Cl)nc1-c1c(F)cccc1F | 1.8% (inactive)
Clc1cncc(Cl)c1N/N=C/C1CC2C=CC1C2 (stereo not drawn) | 1.3% (inactive)
N#C/C(=C\c1cccn1S(=O)(=O)c1ccccc1)C(=O)c1ccccc1 | 7.4% (inactive)
CC(C)(C)C(=O)NNC(=O)c1ccc(Oc2ccc(C3SCCS3)cc2)o1 | 30.1% (inactive)
FC(F)(F)c1cnc(NN=C2CCSCC2)c(Cl)c1 | -7.6% (inactive)
Cn1cccc1CNC(=O)c1cc(F)cc2c1OCOC2 | 11.7% (inactive)
CN(C)c1cccc2c1c(NC(=O)Nc1ccc(OCc3ccccc3)cc1)nn2C | 60.6% (active)
CCOc1c(N2CCCCC2)c(=O)c1=O | 13.6% (inactive)
Cn1cnnc1SCC(=O)Nc1cc(C(F)(F)F)cc(C(F)(F)F)c1 | 0.9% (inactive)
O=C(CCc1ccc(O)cc1)N/N=C/c1cc(Cl)cc(Cl)c1O | 6.4% (inactive)
COC(=O)/C=C/c1cn(C2OCC(CO)C2O)c(=O)[nH]c1=O (stereo not drawn) | -22% (inactive)
Cc1c(C)c(C)c(CSC(=N)CC#N)c(C)c1C | -7.6% (inactive)
COc1ccc(Cc2nc(C(C)(C)C)cs2)cc1 | 10.7% (inactive)
O=c1o[nH]c(-c2ccccc2)c1N=Nc1c(F)cccc1Cl | 4.9% (inactive)
CNC(=O)c1ccccc1I | -1.2% (inactive)
N/C(=N/OC(=O)NC(=O)c1c(Cl)cccc1Cl)c1ccc(F)cc1F | -5.4% (inactive)
CCOC(=O)NC(=O)/C(=C/NC(C)C)C(=O)OCC | 5.6% (inactive)
O=c1oc(/C=C/c2ccccc2)nc2ccccc12 | -41.1% (inactive)
O=C1CCCCC(=O)c2ccccc2N1 | 7.1% (inactive)
FC(F)(F)c1ccc(/C=N/Nc2nccc(C(F)(F)F)n2)cc1 | 6.7% (inactive)
Cc1nc(C(F)(F)F)ccc1C(=O)NCCNc1ncccc1C(F)(F)F | -36.9% (inactive)
COC(=O)c1cccc(CSc2ncccc2C(=O)O)c1 | 15.2% (inactive)
O=C(NCc1cccnc1)c1ccccc1NC(=O)c1c(F)cccc1F | -15.7% (inactive)
CN(C)NC(=O)c1csnc1-c1c(Cl)cccc1Cl | 36.6% (inactive)
O=C(Nc1ccccc1)N1CCN(Cc2ccccc2)CC1 | 8.5% (inactive)

Structure (SMILES) | inhibition
COC(=O)C1=C(NNc2ncc(Cl)cc2C(F)(F)F)CSC1 | -2.3% (inactive)
O=C(CSc1nc2ccccc2o1)N1CCC(n2cccc2)CC1 | 1.7% (inactive)
COC(=O)c1ccccc1NC(=O)c1ccc(Oc2cc(Cl)cc(Cl)c2)o1 | -7% (inactive)
COC(=O)c1ccc(S(=O)(=O)N2CCN(c3ccc([N+](=O)[O-])cn3)CC2)n1C | -6.6% (inactive)
Cc1ccc(Oc2c(C)[nH]c(=S)[nH]c2=O)cc1 | -1.2% (inactive)
Cc1ccc([N+](=O)[O-])c(C(=O)NCC(=O)O)c1 | -15.5% (inactive)
CCOC(=O)CN1C(=O)/C(=C\c2ccc(C)o2)N=C1c1ccccc1 | 3.1% (inactive)
O=[N+]([O-])c1ccc(CSc2nnc(-c3ccncc3)o2)cc1 | -7.8% (inactive)
Cc1cc(NC(=O)c2cc(-c3ccccc3)c(C(F)(F)F)s2)no1 | -1.6% (inactive)
CN(C)C(=S)Nc1ccc(Br)cc1Cl | 12.1% (inactive)
NC(N)=N/C(N)=N/c1nnc(C(F)(F)F)s1 | 13.1% (inactive)
Cn1cc(C(=O)Nc2ccc(F)c(Cl)c2)c(N)n1 | 20.6% (inactive)
Clc1ccc(CO/N=C/c2nc3ccccc3s2)cc1 | 16.1% (inactive)
O=C1C(Cl)=C(Oc2cc(Cl)c(Cl)cc2Cl)C(=O)c2ccccc21 | 21.4% (inactive)
N/C(=N\OC(=O)CCn1cccc(C(F)(F)F)c1=O)c1ccc(OC(F)(F)F)cc1 | 3.1% (inactive)
COc1ccccc1N1CCN(C/C(N)=N/O)CC1 | -2.8% (inactive)
O=C(NC(=O)C1CCN(c2ncccc2[N+](=O)[O-])CC1)Nc1ccc(Cl)cc1 | -2% (inactive)
OC(CNCCNc1nccc(C(F)(F)F)n1)COc1ccc(Cl)c(Cl)c1 (stereo not drawn) | -9.3% (inactive)
N#Cc1cccnc1NNC(=O)Nc1ccc(OCc2ccccc2)cc1 | 13.7% (inactive)
CC(N)=NCCc1ccncc1 | -6% (inactive)
Cc1cc(C(=O)NNC(=O)c2cc(C)n(C(C)(C)C)n2)no1 | 8.1% (inactive)
COc1ccc(/C=N/Nc2nc(C)cc(=O)[nH]2)c(OC)c1 | 10.6% (inactive)
CC(=O)OCC(=O)[C@@]1(O)[C@H](C)CC2C3CCC4=CC(=O)C=CC4(C)C3=CCC21C (stereo partly drawn) | 0.2% (inactive)
O=C(c1ccc(Oc2ccc(Cl)cc2)c([N+](=O)[O-])c1)N1CCCC1 | 4.1% (inactive)
CCCS(=O)(=O)c1csc(C(=O)OC)c1N/N=C/c1cccs1 | -24.1% (inactive)
O=C(CSc1ccc(Cl)cc1)NCCSCc1ccco1 | 15.7% (inactive)

Structure (SMILES) | inhibition
O=C(Nc1ccccc1C(F)(F)F)N1CCCC1c1cccnc1 (stereo not drawn) | -12.3% (inactive)
FC(F)(F)c1ccc(-n2cn[nH]c2=S)cc1 | -0.4% (inactive)
O=C(Nc1ccc(I)cc1Cl)C(=S)NCc1cccs1 | -3.3% (inactive)
O=C(O)CC1(CC(=O)Nc2ccccc2-n2cccn2)CCCCC1 | 6.9% (inactive)
CO/N=C(/C)c1ccc2c(c1)CCO2 | 10.8% (inactive)
O=C(O)CCC(=O)Nc1ccccc1 | 9.6% (inactive)
O=c1c2c(nc3nc[nH]n13)CCC2 | -20.2% (inactive)
O=C(CN1CCOCC1)NNC(=O)c1cccs1 | 9.5% (inactive)
O=C(CSc1nnc(-c2ccncc2)o1)N1CCc2ccccc21 | -5.6% (inactive)
OC(CNCc1ccc2c(c1)OCO2)COc1ccccc1 (stereo not drawn) | -20.1% (inactive)
O=C(Nc1ccc(F)cc1OC(F)(F)F)N1CCC(O)CC1 | -18% (inactive)
N#Cc1c(C2CCCCC2)[nH]c(=S)[nH]c1=O | -2.7% (inactive)
N#CCc1ccc(NC(=O)c2ccccc2C(=O)Nc2ccc(CC#N)cc2)cc1 | 20.8% (inactive)
O=[N+]([O-])c1ccc(N2CCSCC2)cc1O | 3.6% (inactive)
N/C(=N\OC(=O)c1cccc(Cl)c1)c1ccc2nonc2c1 | 3% (inactive)
COc1cc(OC)nc(/N=C/c2nc(-c3ccccc3)oc2O)n1 | 5.7% (inactive)
O=c1[nH]cc(Br)c(=O)[nH]1 | 6.1% (inactive)
CCOC(=O)CNC(=O)c1ccc(-c2cccc([N+](=O)[O-])c2)o1 | 9.9% (inactive)
CC(C)(C)c1cc(NC(=O)/C(C#N)=C/c2cccc(Cl)c2Cl)c(C(N)=O)s1 | -7.1% (inactive)
CSc1nc(-n2nc(C)cc2C)nc(-c2ccco2)c1C#N | -17.5% (inactive)
Cc1cc(/C(N)=N/OC(=O)c2cccs2)c(-c2ccccc2)o1 | -13% (inactive)
CCOC(=O)c1c(C)csc1NC(=O)CC(=O)C(F)(F)F | -3% (inactive)
CC(=O)c1cc([N+](=O)[O-])c(NC2CCCCC2)s1 | -27.9% (inactive)
O=c1cc(-c2ccccc2)sc2ccc(Cl)cc12 | -5.7% (inactive)
O=C(Nc1ccccc1N1CCOCC1)C1CCN(c2nccc(C(F)(F)F)n2)CC1 | 9.4% (inactive)
